Source: the supplement of paper PMC9492666
Structures can show the parent of a compound that is named as a salt.

How the values were obtained:
Details in all cases: 72 h
[1] = system: HCC1937; assay: relative cell viability, compound + erastin, vs DMSO (fraction of DMSO control); higher = less growth inhibition
[2] = system: MDA-MB-231; assay: as above
[3] = system: HCC1937; assay: relative cell viability, compound alone, vs DMSO (fraction of DMSO control); higher = less growth inhibition
[4] = system: MDA-MB-231; assay: as above
[5] = system: HCC1937; assay: relative cell viability, compound + RSL3, vs DMSO (fraction of DMSO control); higher = less growth inhibition
[6] = system: MDA-MB-231; assay: as above
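Throughout, for relative cell viability, compound + RSL3, vs DMSO: breast cancer cell viability read out with the CCK-8 kit after co-treatment of each compound with the ferroptosis inducer RSL3.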
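Throughout, for relative cell viability, compound + erastin, vs DMSO: viability read by CCK-8 kit in 96-well plates, part of a combination screen pairing lipid-metabolism-targeting compounds with erastin.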
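Throughout, for relative cell viability, compound alone, vs DMSO: viability read out with the CCK-8 kit in 96-well plates, screening a set of 303 compounds acting on lipid metabolism targets.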

In the case of `CC1(C)CC[C@]2(C(=O)O[C@@H]3O[C@H](CO)[C@@H](O)[C@H](O)[C@H]3O)CC[C@]3(C)C(=CC[C@@H]4[C@@]5(C)CC[C@H](O[C@@H]6O[C@H](C(=O)O)[C@@H](O)[C@H](O)[C@H]6O)C(C)(C)[C@@H]5CC[C@]43C)[C@@H]2C1` [Chikusetsusaponin IVa] + CCOc1ccccc1-n1c(C(C)N2CCN(C(=O)COc3ccc(Cl)cc3)CC2)nc2ccccc2c1=O [erastin], the relative cell viability [1] is reported as 0.592 and the relative cell viability [2] is reported as 0.682.
In the case of `CC(C)(C)N1C(=O)C(Nc2ccc(N3CCCCC3)cc2)=C(c2ccccc2)S1(=O)=O` + CCOc1ccccc1-n1c(C(C)N2CCN(C(=O)COc3ccc(Cl)cc3)CC2)nc2ccccc2c1=O [erastin], the relative cell viability [1] is reported as 0.678 and the relative cell viability [2] is reported as 0.797.
`O=C(NCCN1CCC2(CC1)C(=O)NCN2c1ccccc1)c1ccc2ccccc2c1` gave a relative cell viability [3] of 0.491 and a relative cell viability [4] of 0.689.
In the case of `CCC1=N[C@H]2C[C@@]3(C(=O)N(OC)c4ccccc43)[C@H]3CC1[C@@H]2CO3` [Humantenmine] + COC(=O)c1ccc([C@H]2c3[nH]c4ccccc4c3C[C@H](C(=O)OC)N2C(=O)CCl)cc1 [RSL3], the relative cell viability [5] is reported as 0.585 and the relative cell viability [6] is reported as 0.679.
Work on `C/C=C/c1cc(OC)c(OC)cc1OC` [alpha-Asarone] yielded a relative cell viability [3] of 0.855 and a relative cell viability [4] of 0.976.
With `O=C(Oc1ccc([N+](=O)[O-])cc1)N1CCC(C(O)(c2ccc3c(c2)OCO3)c2ccc3c(c2)OCO3)CC1` the relative cell viability [3] was 0.911 and the relative cell viability [4] was 0.901.
Work on `COc1ccc(CN2CCNCC2)c(OC)c1OC` [Trimetazidine dihydrochloride] + COC(=O)c1ccc([C@H]2c3[nH]c4ccccc4c3C[C@H](C(=O)OC)N2C(=O)CCl)cc1 [RSL3] yielded a relative cell viability [5] of 0.782 and a relative cell viability [6] of 0.607.
Work on `CC(C)=CCC[C@](C)(O)[C@H]1CC[C@]2(C)[C@@H]1[C@H](O)C[C@@H]1[C@@]3(C)CC[C@H](O)C(C)(C)[C@@H]3[C@@H](O[C@@H]3O[C@H](CO)[C@@H](O)[C@H](O)[C@H]3O)C[C@]12C` [Ginsenoside Rh1] + CCOc1ccccc1-n1c(C(C)N2CCN(C(=O)COc3ccc(Cl)cc3)CC2)nc2ccccc2c1=O [erastin] yielded a relative cell viability [1] of 0.679 and a relative cell viability [2] of 0.663.
Compound `Cc1cc(SCc2sc(-c3ccc(C(F)(F)F)c(F)c3)nc2C)ccc1OCC(=O)O` has a relative cell viability [3] of 1.21 and a relative cell viability [4] of 0.892.
Compound `CCC1=N[C@H]2C[C@@]3(C(=O)N(OC)c4ccccc43)[C@H]3CC1[C@@H]2CO3` [Humantenmine] has a relative cell viability [3] of 0.922 and a relative cell viability [4] of 0.978.
`O=C(Oc1ccc([N+](=O)[O-])cc1)N1CCC(C(O)(c2ccc3c(c2)OCO3)c2ccc3c(c2)OCO3)CC1` + COC(=O)c1ccc([C@H]2c3[nH]c4ccccc4c3C[C@H](C(=O)OC)N2C(=O)CCl)cc1 [RSL3] showed a relative cell viability [5] of 0.483 and a relative cell viability [6] of 0.618.
For `C[C@@]12C[C@@H](c3ccoc3)OC(=O)[C@@H]1CC[C@]1(C)[C@H]2[C@@H]2C=C[C@@]1(O)C(=O)O2` [Columbin] + COC(=O)c1ccc([C@H]2c3[nH]c4ccccc4c3C[C@H](C(=O)OC)N2C(=O)CCl)cc1 [RSL3], the relative cell viability [5] was 0.564 and the relative cell viability [6] was 0.642.
Work on `O=C(Oc1ccc([N+](=O)[O-])cc1)N1CCN(Cc2cccc(Oc3ccccc3)c2)CC1` + COC(=O)c1ccc([C@H]2c3[nH]c4ccccc4c3C[C@H](C(=O)OC)N2C(=O)CCl)cc1 [RSL3] yielded a relative cell viability [5] of 0.673 and a relative cell viability [6] of 0.473.
For `Cc1cc(SCc2sc(-c3ccc(C(F)(F)F)c(F)c3)nc2C)ccc1OCC(=O)O` + COC(=O)c1ccc([C@H]2c3[nH]c4ccccc4c3C[C@H](C(=O)OC)N2C(=O)CCl)cc1 [RSL3], the relative cell viability [5] was 0.59 and the relative cell viability [6] was 0.668.
`O=C(O)c1cccc(N=Nc2c(O)[nH]c3ccc(S(=O)(=O)NCc4ccc(F)cc4)cc23)c1` + CCOc1ccccc1-n1c(C(C)N2CCN(C(=O)COc3ccc(Cl)cc3)CC2)nc2ccccc2c1=O [erastin] was tested, and the relative cell viability [1] was 0.544 and the relative cell viability [2] was 0.636.
`C[C@@H]1C(=O)O[C@H]2[C@H](O)[C@@]34O[C@@H]5OC(=O)[C@H](O)[C@@]56[C@H](C(C)(C)C)[C@H](O)C(OC3=O)[C@]64[C@@]12O` (stereo partly specified) [Ginkgolide C] + COC(=O)c1ccc([C@H]2c3[nH]c4ccccc4c3C[C@H](C(=O)OC)N2C(=O)CCl)cc1 [RSL3] showed a relative cell viability [5] of 0.699 and a relative cell viability [6] of 0.692.
`C[C@@]12C[C@@H](c3ccoc3)OC(=O)[C@@H]1CC[C@]1(C)[C@H]2[C@@H]2C=C[C@@]1(O)C(=O)O2` [Columbin] was tested, and the relative cell viability [3] was 0.968 and the relative cell viability [4] was 1.06.
In the case of `C/C=C/c1cc(OC)c(OC)cc1OC` [alpha-Asarone] + COC(=O)c1ccc([C@H]2c3[nH]c4ccccc4c3C[C@H](C(=O)OC)N2C(=O)CCl)cc1 [RSL3], the relative cell viability [5] is reported as 0.452 and the relative cell viability [6] is reported as 0.541.
